Test results from article PMC4336329 (PLoS ONE, 2015).
Hit rate of the full screen: of about 310,000 compounds, about 14,000 (4.5%) showed an effect of 50% or more. The effect is printed as a negative number. The sample holds strong results, similar compounds and a random draw of the others, so the mix is not that of the screen.

Biological target: human ether-à-go-go-related gene (hERG) potassium channel (human, UniProt Q12809)
Assay: primary screen, population patch clamp on CHO cells stably expressing hERG; higher = less effect of the substance
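Note: peak tail current of the secondary pulse compared with the same well before compound.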

Sequence of human ether-à-go-go-related gene (hERG) potassium channel (Q12809 whole entry, looked up): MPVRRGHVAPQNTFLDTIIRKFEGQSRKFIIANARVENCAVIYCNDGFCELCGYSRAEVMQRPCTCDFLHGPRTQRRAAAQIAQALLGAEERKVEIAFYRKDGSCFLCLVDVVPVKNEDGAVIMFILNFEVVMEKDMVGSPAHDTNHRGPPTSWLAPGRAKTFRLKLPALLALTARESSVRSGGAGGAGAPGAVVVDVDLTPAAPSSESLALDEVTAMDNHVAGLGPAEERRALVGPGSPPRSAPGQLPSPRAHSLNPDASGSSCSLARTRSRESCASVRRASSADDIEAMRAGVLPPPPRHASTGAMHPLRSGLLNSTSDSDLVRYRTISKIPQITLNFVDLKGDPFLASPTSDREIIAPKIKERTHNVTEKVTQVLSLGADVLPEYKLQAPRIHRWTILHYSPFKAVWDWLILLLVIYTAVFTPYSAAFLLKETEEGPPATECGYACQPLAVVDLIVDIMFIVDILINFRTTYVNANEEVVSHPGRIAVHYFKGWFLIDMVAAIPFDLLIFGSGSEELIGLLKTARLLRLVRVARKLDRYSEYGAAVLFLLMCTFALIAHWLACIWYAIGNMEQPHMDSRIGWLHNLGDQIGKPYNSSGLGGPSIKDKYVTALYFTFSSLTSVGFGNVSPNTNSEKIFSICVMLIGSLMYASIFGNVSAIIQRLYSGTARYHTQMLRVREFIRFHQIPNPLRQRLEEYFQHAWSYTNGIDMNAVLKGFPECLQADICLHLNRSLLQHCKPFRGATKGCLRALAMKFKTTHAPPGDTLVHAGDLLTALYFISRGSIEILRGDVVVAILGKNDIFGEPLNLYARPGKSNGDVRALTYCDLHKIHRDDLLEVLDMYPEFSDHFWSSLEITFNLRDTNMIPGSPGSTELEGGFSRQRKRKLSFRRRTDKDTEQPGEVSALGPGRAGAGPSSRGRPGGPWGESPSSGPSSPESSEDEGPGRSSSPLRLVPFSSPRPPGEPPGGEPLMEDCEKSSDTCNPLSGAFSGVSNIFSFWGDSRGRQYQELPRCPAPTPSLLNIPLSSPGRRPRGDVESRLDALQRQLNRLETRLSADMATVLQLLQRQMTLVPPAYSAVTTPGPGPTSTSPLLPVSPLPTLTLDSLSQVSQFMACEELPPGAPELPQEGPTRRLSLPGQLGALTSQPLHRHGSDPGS

Compound	hERG current change (%, negative = inhibition) at 10uM [%]
O=C(NC1CCCCC1)C(c1ccc(F)cc1)N(CCN1CCOCC1)C(=O)c1ccc(-c2ccccc2)[nH]1 (stereo not drawn)	24.4
COc1ccc(CN2CCC(C(=O)Nc3ccc(Oc4cccnc4)cc3)CC2)cc1	-69.3
CN(C)CCNC(=O)NC(=O)c1ccc(Cl)cc1	-14.7
O=C(Nc1ccccc1Cl)c1cnccn1	2.9
COc1ccc(OCCCC(=O)OCC(=O)c2ccc3c(c2)NC(=O)CO3)cc1	15.7
CCCn1nc2cc(C(=O)NCc3ccc(OC(F)(F)F)cc3)ccc2c1OCC	14.3
O=C(Nc1ccc(Oc2cccnc2)cc1)C1CCCCN1Cc1ccc(CO)o1 (stereo not drawn)	1.59
Cc1ccc(-c2ccc(/C=N/NC(=O)CN3CCOCC3)o2)cc1[N+](=O)[O-]	-29.5
COC(=O)c1ccccc1NC(=O)CN1CCOCC1	5.86
Cc1ccnc2nc(C(=O)OCC(=O)NC3CCCC(C)C3C)nn12 (stereo not drawn)	-10.4
COc1ccc(C2=NOC(Cn3nc(C(=O)NCC4CC4)cc3-c3ccccc3)C2)cc1 (stereo not drawn)	-65
Cc1ccc(-c2nc(CSCC(=O)NC3CCN(Cc4ccccc4)CC3)c(C)o2)cc1	-44
CCOC(=O)c1[nH]c2ccc(OC)cc2c1NC(=O)CCN1CCC(C)CC1	-22.8
Cc1oc2nc(SCCCC(=O)NCCCO)nc(N)c2c1C	9.44
CCN(Cc1ccc(OC)c(F)c1)C(=O)c1cc2ccccc2o1	-24.7
O=C(NCCCN1CCOCC1)c1ccc(CS(=O)(=O)c2c(Cl)cccc2Cl)o1	2.35
Cc1ccc(-c2nc(CSCC(=O)NCCN3CCN(Cc4ccccc4)CC3)c(C)o2)cc1	-65.2
CCOC(=O)C1(Cc2ccccc2)CCN(Cc2cnn(-c3ccccc3)c2)CC1	-81.4
O=c1c(C=NCCCn2ccnc2)c(-c2ccccc2)[nH]n1-c1nc2ccccc2s1	-71.4
COc1cc(CNc2ccc(N3CCOCC3)cc2)cc(Br)c1OC	-23.4
Cc1cc(NC(=O)CN2CCCCC2)n(-c2ccccc2)n1	6.65
COc1ccc(Cl)cc1NC(=O)CNC(c1ccccc1)c1ccccc1	12.6
O=C(N/C(=C/c1ccccc1)C(=O)N1CCCCC1)c1ccc(Br)o1	-7.64

Compound	hERG current change (%, negative = inhibition) at 10uM [%]
O=C(CSc1ccc(Cl)cc1)N1CCC(c2nc3ccccc3s2)CC1	-59.7
CCNC(=O)/C(C#N)=C/c1c(N2CCCCCC2)nc2ccccn2c1=O	-9.13
C=CCn1c(=O)c2c(nc3n2CCN3c2cccc(Cl)c2C)n(C)c1=O	-15
FC(F)(F)c1ccccc1CN1CCN(C2CCCCCC2)CC1.O=C(O)C(=O)O	-49.3
CCN1CCN(C(=O)c2ccc3nc(-c4ccccc4)c(-c4ccccc4)nc3c2)CC1	-17.4
O=C(COCc1cc(-c2ccc3c(c2)OCO3)on1)N1CCCCC1	4.66
COc1ccc(N2C(=O)c3ccc(NC(C)=O)cc3C2=O)cc1	20.2
Cc1ccc(C(=O)NCC(=O)O)s1	23.8
N#Cc1ccc(C23CC4(C2)[C@H](CN(CC2CCCCC2)[C@@H]4c2ccccc2)C3c2ccccc2)cc1 (stereo partly drawn)	-13.6
N#CCCN1CCN(Cc2cc(-c3ccccc3)ccc2O)CC1	-48.8
N/C(Cc1ccccc1Sc1ccccc1)=N\O.O=C(O)/C=C\C(=O)O	-22.2
O=C(CCN1C(=O)c2ccccc2C1=O)C1=NN[C@@H]2C(=O)N(c3ccc(F)cc3)C(=O)[C@H]12	-5.4
COc1ccc(C2=Nn3c(nnc3-c3cc(C)[nH]n3)SC2)cc1	-64
CC1CC(C)CN(CC(=O)N2CCCc3c2c(=O)oc2ccc(OCc4ccccc4)cc32)C1 (stereo not drawn)	-4.71
CN(C)CC/C=C1\c2cc(Cl)ccc2Sc2cc(F)c(F)cc21.Cl	1.25
CCN1C(=O)/C(=C/C=C2\N(CC)c3cc(S(=O)(=O)N(C)C)ccc3N2c2ccccc2)SC1=S	0.17
CCOc1ccc(NC2=NCC(=O)N2Cc2cccs2)cc1.Cl	-1.9
O=C(CN1C(=O)COc2ccccc21)NCCN1CCC(Cc2ccccc2)CC1	-56.6
O=C(Nc1sc2c(c1C(=O)O)CCCCC2)c1cccnc1	16.7
COc1cc(/C=N/O)ccc1Oc1ccc([N+](=O)[O-])cc1[N+](=O)[O-]	-45.9
Cc1ccc(S(=O)(=O)NC2OC(=O)C(Cl)=C2Cl)cc1 (stereo not drawn)	-3.55
CCOC(=O)c1c(NC(=O)CSc2nnc(-c3ccccc3)o2)sc(C(C)=O)c1C	5.01
COCCCN(C(=S)Nc1cc(Cl)cc(Cl)c1)C(C)c1ccccn1 (stereo not drawn)	-38.8

Compound	hERG current change (%, negative = inhibition) at 10uM [%]
COCCN=c1scc(-c2ccc3c(c2)NC(=O)CO3)n1/N=C(\C)c1ccc(O)cc1	-8.23
COc1ccc(CC(=O)NNC(=O)CN(C)S(=O)(=O)c2ccc(Cl)cc2)cc1OC	0.252
COc1cc(/C=C/C(=O)O)cc(S(=O)(=O)Nc2ccccc2Cl)c1OC	18.8
O=C(Nc1cccc2nsnc12)c1ccc(-c2cccc(Cl)c2)o1	10.4
Cc1ccc(OCC(=O)Nc2ccc(C)c(S(=O)(=O)N3CCCCC3)c2)c([N+](=O)[O-])n1	-45.4
O=S(=O)(c1ccccc1)c1ncc(C(F)(F)F)cc1O	9
Cc1ccc(S(=O)(=O)N2CCN(C(=O)COC(=O)c3c(C)noc3C)CC2)c(C)c1	-18.8
CCCOc1ccc(C2NC(=S)NC(c3ccccc3)=C2C(=O)Nc2ccc(C)cc2)cc1OC (stereo not drawn)	0.514
Cc1ccccc1CN1CCC(C(=O)Nc2ccc(Oc3cccnc3)cc2)CC1	-48.6
CCOC(=O)N1CCN(C(=O)CN(C)S(=O)(=O)c2ccc(Cl)cc2)CC1	8.13
CC(=O)OCCN(Cc1ccccc1)Cc1ccc2c(c1)OCO2	-10.8
O=C(NCC1CCCO1)c1ccc2c(=O)n(Cc3ccco3)c(SCC(=O)N3CCCC3)nc2c1 (stereo not drawn)	-79.3
CCCNC(=O)C1(CC2CC(c3ccccc3)=NO2)CCN(C(=O)c2ccccc2)CC1 (stereo not drawn)	-68.9
O=C(NCc1ccccc1Cl)c1cc2c(s1)CS(=O)(=O)C2	-4.86
CCC(C)(C)n1nnnc1C(C(C)C)N(Cc1cccnc1)Cc1ccco1 (stereo not drawn)	-2.92
Cc1cccc(C(=O)NN2S(=O)(=O)c3ccccc3S2(=O)=O)c1	18.2
CC(CC1CC(C)(C)OC1=O)C(=O)Nc1ccc([N+](=O)[O-])cc1 (stereo not drawn)	-51.4
CCOc1ccc(CN(C)C(C)C(=O)NCc2ccccc2)cc1 (stereo not drawn)	-54.8
Cl.OCCN1CCN(CC(O)COc2ccc3c(c2)OCO3)CC1 (stereo not drawn)	12.7
COc1ccc(CCC(=O)NCc2cn3ccc(C)cc3n2)cc1	-52
Cc1ccc(NC(=O)c2ccc(Cl)c(S(=O)(=O)N3CCCC3)c2)nc1	-8.97
COc1ccc(C2=NOC(Cn3nc(C(=O)NCc4ccc(C)cc4)cc3-c3ccccc3)C2)cc1 (stereo not drawn)	2.68
CC(=O)OCCn1c(=O)c2cc3c(=O)n(CCOC(C)=O)c(=O)c3cc2c1=O	-4.39

Compound	hERG current change (%, negative = inhibition) at 10uM [%]
CCCc1ccc(C(=O)N2CCN(c3ccccc3OCC)CC2)cc1	-56.3
OCCCNc1ncnc2sc3c(c12)CCN(Cc1ccccc1)C3	-37.9
O=C(NCCCN1CCOCC1)c1ccccc1NS(=O)(=O)c1ccc(Br)cc1	-56.1
CC(C)n1nc(C(=O)Nc2ccc3c(c2)OCO3)c2ccccc2c1=O	11
CCn1c(SCc2ccc([N+](=O)[O-])cc2)nnc1C(C)NC(=O)c1ccccc1Br (stereo not drawn)	-27.6
CC(C)C1Oc2ccccc2N(CC(=O)N(Cc2ccccn2)C2CC2)C1=O (stereo not drawn)	-13.6
O=C1CCCc2nn(-c3ccccc3)nc21	11.3
COc1cc(CNc2ccc3[nH]c(=O)[nH]c3c2)cc(Cl)c1OCC(=O)NC(C)(C)C	4.56
O=C(CNC(=O)N1CC(=O)Nc2ccccc21)NCc1cccc(Cl)c1	12.8
COc1ccc(OCCC(=O)OCC(=O)NC(=O)NC2CCCCC2)cc1	13.2
O=C(NC1CCN(Cc2ccccc2)CC1)c1ccc2c(c1)[nH]c(=O)n2Cc1ccc(F)cc1	-21.8
O=C(NCCCn1ccnc1)C(Cc1ccccc1)N1C(=O)c2ccccc2C1=O (stereo not drawn)	-34.5
COc1ccc(CCN(C)Cc2ccc(OC)c(OCc3ccccc3)c2)cc1OC	-81.6
O=C(COc1ccc(Cl)cc1)Nc1ccc(C(=O)NCc2cccnc2)cc1	-36.8
CN1CCN(/N=C/c2ccc(-c3ccc([N+](=O)[O-])cc3)o2)CC1	-66
O=C(c1sc2cc(Cl)ccc2c1Cl)N1CCN(CCc2ccccn2)CC1	-69.6
Cc1ccc(C(=O)CSc2nnc(-c3ccncc3)n2C)cc1	-3.2
O=c1c2ccccc2nc(SCc2ccc([N+](=O)[O-])cc2)n1-c1ccccc1	10.9
Cc1ccc(NC(=O)CSc2nnc(CNC(=O)c3c(F)cccc3Cl)o2)cc1	3.28
COc1ccc(-n2nc(C(=O)NCC3CCCO3)c3ccccc3c2=O)cc1 (stereo not drawn)	31.7
O=C(CSc1nnc(-c2ccccc2F)n1C1CC1)NC(=O)c1cccc([N+](=O)[O-])c1	-52.8
